Screening data deposited in PubChem by National Center for Advancing Translational Sciences (NCATS).
Hits are enriched below; roughly 2% of the tested compounds scored in any of these assays.
aSyn rescue – qHTS of alpha-syn Inhibitors | hit rate 0.14% among 370,000 | Potency, µM (doses to about 46.1 µM), without a hit: top-dose growth rescue (activation), actives largely listed as activators | Yeast expressing alpha-synuclein, growth rescue, BacTiter-Glo, 24 h; also: potency is read from the fitted curve at half-maximal effect; % of control where 0% means no effect; nearly all actives have a fitted effect of over 65% in size
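Screening used galactose-induced yeast with toxic alpha-synuclein levels, exposed to compound for 24 hr at 30 deg C. Cell growth, read with BacTiter-Glo luminescence, gave the measured signal.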
FUS suppressor – qHTS for Suppressors of FUS Proteinopathy: Primary screen using FUS-linked yeast assay. S. cerevisiae FUS-expressing, growth rescue, OD600, 24 h. Potency, µM (series often up to 76.6 µM), actives largely listed as activators. hit rate 0.24% among 390,000. AID 1347120, 2019;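 also: potency is read from the fitted curve at half-maximal effect; plate controls were DMSO vehicle for no effect and reference control for full effect; nearly all actives have a fitted effect of over 55% in size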
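Compound concentration series was pinned onto galactose-induced FUS-expressing yeast seeded at OD 0.005. Plates sat 24hr at 30C; absorbance at 600 nm gave growth. DMSO served as background control.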
TDP43 rescue – qHTS of TDP-43 Inhibitors; hit rate 1.8% among 410,000; Potency, µM (top dose mostly 46.1 µM), for the others: at the top dose growth rescue (activation), most hits filed as activators; TDP-43 expressing yeast growth rescue, BacTiter-Glo, 24 h; also: potency is read from the fitted curve at half-maximal effect; % of control where 0% means no effect; nearly all actives have a fitted effect of over 50% in size
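Growth rescue of TDP-43-toxic yeast measured as ATP luminescence (BacTiter-Glo). Cells grown to mid-log in raffinose, induced in galactose at OD600=0.02, exposed to compound 24 hr at 30 deg C.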
mIDH1 inhibitor – qHTS for Inhibitors of mutant isocitrate dehydrogenase 1 (IDH1): qHTS; Isocitrate dehydrogenase [NADP] cytoplasmic (Homo sapiens), O75874; IDH1-R132H enzyme, NADPH consumption, diaphorase/resazurin fluorescence; Potency, µM (top dose mostly 76.6 µM), for inactives: top-dose activity change, negative = inhibition, actives largely listed as inhibitors; hit rate 0.093% among 390,000; also: potency is read from the fitted curve at half-maximal effect; % is scaled to controls: 0 for no effect and ±100 for the full control effect; nearly all actives have a fitted effect of over 65% in size
Target sequence (O75874 whole entry R132H, stated change not applied): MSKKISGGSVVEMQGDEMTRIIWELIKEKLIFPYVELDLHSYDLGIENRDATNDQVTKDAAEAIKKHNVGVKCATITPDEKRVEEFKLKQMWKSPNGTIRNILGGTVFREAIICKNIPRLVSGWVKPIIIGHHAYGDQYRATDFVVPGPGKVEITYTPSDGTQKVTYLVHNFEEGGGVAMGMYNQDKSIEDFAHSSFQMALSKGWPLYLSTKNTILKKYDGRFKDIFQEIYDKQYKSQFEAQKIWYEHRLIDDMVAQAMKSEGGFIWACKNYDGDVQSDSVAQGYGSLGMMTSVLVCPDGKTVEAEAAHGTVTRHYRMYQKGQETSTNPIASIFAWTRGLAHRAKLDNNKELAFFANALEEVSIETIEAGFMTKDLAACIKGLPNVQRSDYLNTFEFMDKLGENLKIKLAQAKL
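IDH1-R132H (0.5 ug/mL) preincubated 30 min with compound, then NADPH (0.016 mM) and alpha-KG (2 mM) added; 80 min at RT, pH 7.5. Remaining NADPH coupled via diaphorase/resazurin to fluorescence (540/590 nm); concentration-response curves normalized to no-enzyme control.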
LDHA inh – qHTS assay for inhibitors of human lactate dehydrogenase; activity change, % (values are at about 110 or 230 µM); AID 1347041, 2019; hit rate 0.15% among 480,000; purified LDHA, NADH/diaphorase-resazurin fluorescence; hits give low values; L-lactate dehydrogenase A chain (Homo sapiens), P00338; in the data active = activity change below about -30%; inconclusive = mostly about -25% to -30%;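 also: plate controls were DMSO wells for no effect and wells without enzyme for full effect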
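Enzyme activity of human lactate dehydrogenase 5 (2 nM; 0.06 mM NADH, 0.2 mM pyruvate, 5 min, RT) is measured via a resazurin/diaphorase fluorescence readout of residual NADH.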
Abeta yeast res – qHTS for compounds that reverse cellular toxicity of Amyloid beta (A-beta) peptide in yeast: Primary Screen. yeast expressing A-beta42, growth rescue, OD600, 48 h; response scale: 0% DMSO, 100% iron-clioquinol control. Potency, µM (titrated, usually from 46.1 µM), actives largely listed as activators. hit rate 0.063% among 410,000; also: potency is read from the fitted curve at half-maximal effect; nearly all actives have a fitted effect of over 55% in size
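Growth rescue measured by 600 nm absorbance after 48 h yeast culture at 30 C with compound. Values normalized between DMSO and an equimolar ferric chloride plus clioquinol control.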
* marks the source's active call; other numbers are inactive results; i = inactive; ? = inconclusive; / = no result shown; [ ] = dose if it differs, or a comment. Unless noted, calls follow the shape of the dose curve; as a rule, active = well fitted curve in the direction sought with a large enough effect; inconclusive = small, poorly fitted or top-dose-only effect, or another doubt; inactive = no such curve, though single readings can be large; an effect the other way counts as inactive or inconclusive.

SMILES	aSyn rescue	FUS suppressor	TDP43 rescue	mIDH1 inhibitor	LDHA inh	Abeta yeast res
Cn1cnc([N+](=O)[O-])c1S(=O)(=O)Oc1ccc(Cl)cc1	-24%	i	3.2µM*	0%	-8	i
O=C(c1c(Cl)nc2sccn12)N1CCN(c2cccc(Cl)c2)CC1	-1%	i	14µM*	8%	-1	i
O=C(N/N=C/c1cc(Cl)ccc1O)c1ccccc1Br	14µM*	i	13µM*	-5%	1	?
CC1CC2(C)CC(C)C1(COC(=O)Nc1ccccc1)CO2 (stereo not given)	1%	i	35µM*	2%	-3	i
Oc1ccc(-c2nc(-c3ccc(Br)cc3)no2)cc1	/	/	/	/	2	/
O=C(CSc1cccc[n+]1[O-])CSc1cccc[n+]1[O-]	?	i	3.5µM*	6%	0	?
COc1cc2nc(C)sc2cc1SC	-1%	?	20µM*	9%	-1	i
O=C(/C=C/c1ccc(O)c(O)c1)OCCc1ccccc1	5.2µM*	i	16µM*	-5%	3	i
O=C(c1cccc(Br)c1)N1CCN(c2cnn(-c3ccccc3)c(=O)c2Cl)CC1	-3%	i	-22%[1.82 µM]	0%	2	i
Cc1cc(Nc2ccccc2)n(-c2ccccc2)n1	-2%	i	29%	8%	-5	i[9.22 µM]
Cc1c(C)c(C)c(S(=O)(=O)Nc2cc(Cl)ccc2C(=O)N(C)C)c(C)c1C	/	/	/	/	0	/
CCOc1ccc(Cn2c(=O)sc3ccccc32)cc1OC	?	i	13µM*	-1%	-2	i
CC(=O)C(C)Oc1ccc2c3c(c(=O)oc2c1C)CCCC3 (stereo not given)	2%	i	20µM*	10%	6	i
Clc1cccc(-c2ccc(/C=N/n3cnnc3)o2)c1Cl	1%	i	3%	11%	-3	i
CC(=O)Nc1ccc(/C=C2\CCc3ccccc3C2=O)cc1	0%	i	35µM*	5%	-3	i
Cc1ccc(C)c(CSC2=NC(C)(C)Nc3ccccc32)c1	/	i	15%	/	11	i
COc1ccc(/C=C2\CCc3ccccc3C2=O)cc1O	-13%	i	14µM*	1%	18	i
COc1ccccc1C(=O)NCCSCc1c(F)cccc1Cl	2%	i	19%	1%	-3	i
CCOc1ccccc1NC(=O)CSc1nccn1-c1cccc(C(F)(F)F)c1	/	/	/	/	9	/
O=C(NC(=S)Nc1ccccc1Br)C1CCCC1	-1%	i	16µM*	-6%	-2	?
Clc1ccccc1C(c1ccccc1)(c1ccccc1)n1ccnc1	?	i	?	?	-7	i
COc1ccc(-c2csc(CCn3nc(C)cc3C)n2)cc1OC	22%	i	24%	3%	-4	i
Cc1cc(SCC(=O)NC(=O)c2cccn2C)nc2ccccc12	1%	i	20µM*	3%	-9	?
COc1cc(CC(=O)Nc2cccc(SC)c2)cc(OC)c1OC	1%	i	-1%	-1%	0	i
COc1ccc(/C=N/n2c(SC)nnc2-c2ccccc2)c(OC)c1OC	3%	i	5%	1%	-4	i
SMILES	aSyn rescue	FUS suppressor	TDP43 rescue	mIDH1 inhibitor	LDHA inh	Abeta yeast res
COc1ccc([N+](=O)[O-])cc1NC(=S)NC(C)=O	2%	i	4%	0%	0	i
Cc1ccc(S(=O)(=O)c2c(N)n(/N=C/c3ccco3)c3nc4ccccc4nc23)cc1	1%	i	14µM*	-1%	2	i
COc1ccc(-c2cc(=O)c3cc(OC(=O)C(C)C)ccc3o2)cc1	/	/	/	/	12	/
COc1ccc(-c2c(C(F)(F)F)oc3cc(OC(C)=O)ccc3c2=O)cc1OC	/	/	/	/	0	/
Cc1cc(C)cc(NC(=O)Nc2ccc3nc(N4CCOCC4)cc(C)c3c2)c1	/	/	/	/	8	/
N#CC1(C(=O)Nc2cccc(I)c2)CCCC1	/	/	/	/	5	/
COCCCNC(=O)c1cc(-c2cccs2)nc2ccccc12	/	/	/	/	3	/
CCCNC(=O)c1cc(-c2ccc(C)s2)nc2ccccc12	/	/	/	/	3	/
O=C1OC(c2cccc3c(F)cccc23)c2ccccc21 (stereo not given)	8%	i	20µM*	-5%	2	i
N#C/C(=C/c1ccccc1)S(=O)(=O)c1ccc(F)cc1	/	/	/	/	5	/
O=C(CSc1nc2ccc(Cl)cc2[nH]1)N1N=C(c2cccs2)CC1c1ccco1 (stereo not given)	/	/	/	/	10	/
CCOC(=O)C(=Cc1cc(=O)c(OC)co1)C(=O)OCC	8%	i	13µM*	8%	-3	i
Cc1c(-c2ccccc2)oc2c(C(=O)Nc3ccc(C(N)=O)cc3)cccc2c1=O	/	/	/	/	-12	/
CC1(C)CC(=O)C(Sc2ccccc2[N+](=O)[O-])=C(O)C1	4%	/	12%	5%	-78*	i
CC(C)=CCC/C(C)=C/CNCC(O)CN1CCOCC1 (stereo not given)	/	/	/	/	1	/
Cc1ccnc(NC(=O)c2ccc([N+](=O)[O-])s2)c1	5%	i	8.9µM*	-7%	-5	i
Cc1cnc(C(=O)Nc2cc(Cl)c(NC(=O)c3ccc(S(C)(=O)=O)cc3)c(Cl)c2)cn1	/	/	/	/	-2	/
Cc1noc(C)c1COc1ccc(CC(=O)Nc2ncccc2O)cc1	/	/	/	/	12	/
CC(C)(C)c1ccc(C(=O)NCC(=O)NC2CCCC2)cc1	/	/	/	/	-1	/
CCOc1nc(Nc2ccc(OC)c(Cl)c2)nc(OCC)n1	2%	i	14µM*	3%	-1	i
Cc1ccc(C)c(OCC(=O)NC2CCCCCC2)c1	11%	i	11µM*	5%	-7	i
N/C(=N\OC(=O)c1ccc(Br)cc1)c1ccccc1	-25%	i	?	-2%	-9	i
O=C(CSc1nc(-c2ccco2)nc2ccccc12)NCCc1ccccc1	/	/	/	/	0	/
Cc1cc(C(=O)NC(C)c2cccc(Cl)c2)c2cnn(C(C)C)c2n1 (stereo not given)	/	/	/	/	-1	/
Cc1ccc(C2CC(c3cccs3)=NN2C(=O)CSC2=NCCS2)cc1 (stereo not given)	10%	i	?	-4%	-9	i
